PubChem BioAssay AID1159580 (chemical genetic matrix, 2015)
“And” between values parts separate entries of the source, which are not always exact repeats. Equal entries are not always repeated. In all, about 5,500 compounds went through this assay and about 2,000 (36%) were called active. Inconclusive results (about 18%) are left out. No stated cut-off is given here; in the data, active means normalized growth mostly below about 0.91 (no sharp cut-off); inconclusive means no clear call, values can overlap the other calls; inactive means mostly above about 0.92. Some of the results follow.

Assay: chemical genetic growth profiling, strain panel (AID 1159580);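 further: tested at 20 µM; growth read once vehicle control cultures reached saturation at 30 °C; 1 = growth at the plate median or of vehicle wells; lower values mean less growth of the strain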
Conditions: S. cerevisiae deletion strains, growth OD

Measured: normalized growth

CC(=O)OCC1=C(C(=O)O)N2C(=O)[C@@H](NC(=O)CSc3ccncc3)[C@H]2SC1
inactive: locus YAL013W, strain DEP1, active compounds read low 0.988 | locus YAL021C, strain ccr4, active compounds read low 1.02 | locus YAL026C, strain drs2, active compounds read low 1.02 | locus YAL030W, strain snc1, active compounds read low 1 | locus YBL061C, strain skt5, active compounds read low 1.04 | locus YBR009C, strain hhf1, active compounds read low 1.01 | locus YBR021W, strain FUR4, active compounds read low 1.02 | locus YBR023C, strain chs3, active compounds read low 1.04 | locus YBR171W, strain sec66, active compounds read low 1.02 | locus YBR229C, strain ROT2, active compounds read low 0.95 | locus YBR231C, strain swc5, active compounds read low 1.04 | locus YBR279W, strain paf1, active compounds read low 1.03 | locus YCL011C, strain gbp2, active compounds read low 1.01 | locus YCL016C, strain dcc1, active compounds read low 1.02 | locus YCL029C, strain bik1, active compounds read low 1 | locus YCL061C, strain MRC1, active compounds read low 1.01 | locus YCL069W, strain vba3, active compounds read low 1.02 | locus YCR088W, strain abp1, active compounds read low 1.02 | locus YDL005C, strain med2, active compounds read low 1.02 | locus YDL035C, strain GPR1, active compounds read low 0.959 | locus YDL040C, strain nat1, active compounds read low 1.02 | locus YDL074C, strain BRE1, active compounds read low 1 | locus YDL101C, strain DUN1, active compounds read low 0.988 | locus YDL185W, strain tfp1, active compounds read low 0.966 | locus YDL192W, strain arf1, active compounds read low 0.984 | locus YDR001C, strain nth1, active compounds read low 1.02 | locus YDR069C, strain doa4, active compounds read low 1.04 | locus YDR101C, strain arx1, active compounds read low 0.976 | locus YDR137W, strain rgp1, active compounds read low 1 | locus YDR159W, strain sac3, active compounds read low 1.03 | locus YDR162C, strain NBP2, active compounds read low 0.946 | locus YDR195W, strain ref2 1.03 | locus YDR297W, strain sur2, active compounds read low 1.02 | locus YDR318W, strain mcm21, active compounds read low 0.99 | locus YDR334W, strain swr1, active compounds read low 1.01 | locus YDR335W, strain msn5, active compounds read low 1.03 | locus YDR388W, active compounds read low 0.988 | locus YDR392W, strain spt3, active compounds read low 0.957 | locus YDR502C, strain sam2, active compounds read low 0.998 | locus YEL003W, strain gim4, active compounds read low 1.03 | locus YEL037C, strain rad23, active compounds read low 1 | locus YEL061C, strain CIN8 (second series), active compounds read low 1.05 | locus YEL061C, strain CIN8, active compounds read low 0.99 | locus YER015W, strain faa2, active compounds read low 1.01 | locus YER016W, strain bim1, active compounds read low 1.03 | locus YER110C, active compounds read low 0.991 | locus YER111C, strain swi4, active compounds read low 0.997 | locus YER155C, strain BEM2 (second series), active compounds read low 0.992 | locus YER155C, strain BEM2, active compounds read low 0.994 | locus YER167W, strain BCK2, active compounds read low 0.995 | locus YFR010W, strain ubp6, active compounds read low 1.02 | locus YGL078C, strain dbp3, active compounds read low 0.995 | locus YGL086W, strain mad1, active compounds read low 0.981 | locus YGL167C, strain pmr1, active compounds read low 1.03 | locus YGL173C, strain kem1, active compounds read low 1.03 | locus YGL227W, strain vid30, active compounds read low 1.01 | locus YGL240W, strain doc1, active compounds read low 1.03 | locus YGL248W, strain PDE1, active compounds read low 1.01 | locus YGL253W, strain hxk2, active compounds read low 1.02 | locus YGR078C, strain PAC10, active compounds read low 0.989 | locus YGR135W, strain pre9, active compounds read low 1.04 | locus YGR252W, strain gcn5, active compounds read low 1.02 | locus YHR013C, strain ard1, active compounds read low 1.03 | locus YHR027C, strain rpn1, active compounds read low 1.02 | locus YHR030C, strain SLT2, active compounds read low 0.983 and 0.995 | locus YHR079C, strain IRE1 (second series), active compounds read low 0.997 | locus YHR079C, strain IRE1, active compounds read low 1.01 | locus YHR094C, strain hxt1, active compounds read low 0.991 | locus YHR129C, strain ARP1, active compounds read low 0.984 | locus YHR142W, strain chs7, active compounds read low 1.03 | locus YHR200W, strain rpn10, active compounds read low 0.984 | locus YIL066C, strain RNR3, active compounds read low 0.969 | locus YIL073C, strain SPO22, active compounds read low 1.03 | locus YIL125W, strain kgd1, active compounds read low 0.984 | locus YIR030C, strain dcg1, active compounds read low 0.993 | locus YJL092W, strain hpr5, active compounds read low 1.02 | locus YJL095W, strain BCK1 (second series), active compounds read low 1.02 | locus YJL095W, strain BCK1, active compounds read low 1.05 and 0.991 | locus YJL115W, strain asf1, active compounds read low 1.03 | locus YJL129C, strain trk1, active compounds read low 1.01 | locus YJL134W, strain LCB3, active compounds read low 0.991 | locus YJL154C, strain vps35, active compounds read low 1.02 | locus YJL164C, strain tpk1, active compounds read low 1.01 | locus YJL166W, strain qcr8, active compounds read low 1.03 | locus YJL168C, strain set2, active compounds read low 0.99 | locus YJL187C, strain SWE1 (second series), active compounds read low 1 | locus YJL187C, strain SWE1, active compounds read low 1.02
